# Screening data deposited in PubChem BioAssay by Sanford-Burnham Center for Chemical Genomics.
# An excerpt weighted towards active compounds, which were near 2.2% of everything screened.
# PPC-1+TRAIL kill: compounds killing PPC-1 cancer cells with TRAIL present, primary screen, TRAIL potentiator project, ATPLite luminescence, uHTS | PPC-1 cells + TRAIL, ATPLite viability luminescence | cell killing (% activity), % at 4 µM or 5 µM | actives 0.41% (n = 220,000);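 active = cell killing above 50% in the first pass at 4 µM, then a duplicate retest at 5 µM averaging 50% or more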;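 also: plate controls were cells with TRAIL plus DMSO for no effect and medium-only wells lacking cells for full effect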
# hiPSC survival: enhancers of single-cell hiPSC survival, primary screen, ATPlite luminescence; 100% = ROCK inhibitor wells, 0% = DMSO; actives 0.044% (n = 360,000); survival enhancement, % at 20 µM; in the data active = survival enhancement above about 18%;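 also: cells exposed to compounds for 16 hours before the ATP read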
# TRAIL sens C8: viability loss with TRAIL in NB7+C8 cells, primary screen, TRAIL sensitizer project, cell-based, ATPlite luminescence | AID 624354, 2012 | inhibition (viability loss, TRAIL sensitization), % at 10 µM | actives 1% (n = 360,000);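 active = compounds causing at least 50% loss of cell viability in the single-dose screen, relative to plate controls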
# CF NFkB block: inhibitors of PAF-induced NF-kB signaling, primary screen, cell-based, GFP fluorescence, uHTS; inhibition, % at 5 µM; KKLEB NF-kB-GFP reporter, GFP fluorescence overnight; AID 588850, 2011; actives 0.86% (n = 360,000);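 active = at least 50% inhibition at 5 µM, scaled per plate between neutral and stimulator controls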;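 also: PAF is a Pseudomonas aeruginosa culture filtrate used as stimulus; plate controls were PAF-stimulated DMSO wells for no effect and unstimulated DMSO wells for full effect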
# HIF-2a inh: HIF-2a reporter inhibitors, primary screen, luminescence, 786-0 RCC cells. actives 0.72% (n = 360,000). AID 624352, 2012. inhibition, % at 18.8 µM. 786-0 RCC cells HIF-2a reporter, luciferase luminescence, overnight;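 active = inhibition of the luminescence signal of 40% or more relative to plate controls, in a single-dose primary screen at 18.75 µM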
# KKLEB tox: cytotoxicity in KKLEB CF airway cells, primary screen, cytotoxicity control for CF NF-kB inhibitor project, cell-based, uHTS, fluorescence assay plates; activity change (cytotoxicity), % at 5 µM; AID 602141, 2011; actives 0.36% (n = 360,000); KKLEB CF airway cells viability, ATPlite luminescence, overnight; active compounds read low; cells stimulated with P. aeruginosa culture filtrate;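 active = corrected activity change at or below -50% at 5 µM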
# CF NFkB conf: inhibitors of PAF-induced NF-kB signaling, retest, confirmation, cell-based, GFP fluorescence, single concentration; shares compounds with CF NFkB block; KKLEB CF airway cells, overnight; inhibition, % at 5 µM; actives 64% (n = 1,300); in the data active = inhibition above about 40%;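 also: stimulus PAF is a Pseudomonas aeruginosa filtrate and not platelet activating factor; plate controls were DMSO wells with stimulus for no effect and unstimulated DMSO wells for full effect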
# An asterisk follows results filed as active; . = not tested or not shown.
SMILES,PPC-1+TRAIL kill,hiPSC survival,TRAIL sens C8,CF NFkB block,HIF-2a inh,KKLEB tox,CF NFkB conf
CCOC(=O)Cc1nnc2c(Nc3ccc(Cl)cc3)nc3nonc3n12,6.0,10.4,28.1,50.7*,7.2,-20.9,59.3*
COc1cc(NC(=O)c2cc3ccccc3cc2OC)ccc1NC(=O)c1cccs1,.,-0.1,31.8,59.0*,-18.8,16.7,102.2*
Cc1cc(C)cc(NC(=O)CSc2cc(C(=O)c3nccn3C)c3ccccc3n2)c1,8.5,-0.6,6.4,-7.3,17.4,1.6,.
Cc1ccc(C(=O)c2cnc3ccccc3c2-c2ccccc2)cc1,18.0,4.3,-6.8,70.4*,16.9,-17.1,37.7
Cc1ccc(NC(=S)N(CCCN2CCCC2)Cc2cccn2Cc2ccc(Cl)cc2)cc1C,0.6,-0.8,16.4,50.6*,-26.7,-42.9,27.7
CCN(CC)C(=O)c1cccc(NC(=O)C2CCN(C(=O)c3cccs3)CC2)c1,.,-1.8,-1.8,11.8,7.2,4.8,.
CCOC(=O)C1CCN(c2cc3c(cc2NC(=O)c2ccc(OC)c(OC)c2)n(C)c(=O)n3C)CC1,.,0.1,21.1,54.4*,-9.0,9.3,23.2
CCN1CCN(Cc2ccc(NC(=O)c3ccc(C)c(NC(=O)c4csc(-c5ccncc5)n4)c3)cc2C(F)(F)F)CC1,33.9,-4.9,4.9,70.8*,21.7,-8.5,45.9*
O=C(NC1CCCC1)C(c1ccccn1)N(C(=O)c1csnn1)c1ccccc1F (configuration not stated),.,0.4,-10.8,0.0,8.7,-0.8,.
C=C1C(=O)[C@]23C[C@H]1CC[C@H]2[C@]1(C)[C@@H](OC(C)=O)CC[C@@](C)(C(=O)O)[C@H]1C[C@@H]3OC(C)=O,.,-2.7,21.4,62.4*,-26.2,0.6,16.7
CCOc1cc(/C=N\Nc2nc(Nc3ccccc3)nc(N3CCOCC3)n2)ccc1OC(=O)c1ccco1,2.5,-1.3,27.5,14.9,-116.1,-0.7,.
CCCCCOC(=O)c1[nH]c2c(c1C)C(=O)CC(c1ccco1)C2 (configuration not stated),-1.8,-3.0,22.0,52.4*,-4.7,-47.0,84.5*
COc1ccc(/C=C(\C#N)C(=O)OCC(=O)NC(C)c2ccccc2)cc1 (configuration not stated),0.5,-0.5,-4.6,-23.7,15.2,17.6,.
Nc1c(Cl)nc(-c2ccccc2)nc1Cl,15.1,2.8,-2.8,2.6,-5.0,-5.4,.
CCn1c(=O)c([N+](=O)[O-])c(NCCN(C)C)c2ccccc21,0.8,-0.3,1.9,-3.6,12.5,-5.7,.
C=CCSc1nc2ccccc2n1C(=O)/C=C/c1ccc(OC)c(OC)c1,23.1,-2.8,31.0,91.9*,-34.6,-41.8,103.4*
CCOc1ccc(NCc2cc3c(C(C)(C)C)nn(-c4ccccc4)c3[nH]c2=O)cc1,-4.5,-1.5,3.2,55.4*,13.9,31.7,72.9*
Fc1ccccc1-c1csc(=Nc2cccnc2)n1CCCn1ccnc1,-2.8,-1.3,-10.6,65.9*,-33.1,-13.3,70.8*
CC(=O)Oc1ccccc1C(=O)Oc1ccc(/C=N/n2cnnc2)cc1,-2.5,1.5,12.7,72.9*,14.7,-15.3,63.8*
NC(=S)N1OC[C@@H]2COc3ccc4ccccc4c3[C@@H]21,16.4,0.6,9.8,72.2*,11.5,-36.3,54.9*
O=C1CCC(N2C(=O)c3ccccc3C2=O)C(=O)N1 (configuration not stated),9.8,-0.3,-29.8,75.7*,-6.4,18.2,12.0
C/C(=N\Nc1nc(C)cc(C)n1)c1ccc(N2CCOCC2)cc1,14.9,2.1,1.6,-20.5,-17.4,14.9,.
CCOc1ccccc1CNC(=O)Cn1nc(C)c2c(C)n(-c3ccc(C)cc3)nc2c1=O,.,-0.2,40.5,-0.7,8.3,0.2,.
C#Cc1cccc(Nc2nc(NCCOC)nc3ccsc23)c1,.,-0.1,8.0,18.8,21.9,-8.8,.
O=c1c2ccccc2nnn1CSc1ncnc2ccccc12,11.3,-1.1,3.4,66.3*,-3.4,-36.3,40.5*
SMILES,PPC-1+TRAIL kill,hiPSC survival,TRAIL sens C8,CF NFkB block,HIF-2a inh,KKLEB tox,CF NFkB conf
COc1ccc(C(=O)Nc2ccccc2C(=O)Nc2cccc(C)n2)cc1,.,0.2,40.5,-1.4,-119.1,-6.5,.
CC(C)(C)C1CCC(=NNC(=O)c2cc3c(s2)CCCC3)CC1 (configuration not stated),-1.8,-0.5,-12.0,2.1,2.3,-2.0,.
Cc1ccc(NCC(=O)N2CCN(S(=O)(=O)c3ccccc3)CC2)cc1F,.,-0.3,15.8,-16.2,3.3,0.5,.
COC(=O)c1cc(NC(=O)COC(=O)CN2C(=O)C3CC=CCC3C2=O)cc(C(=O)OC)c1 (configuration not stated),.,0.8,-7.5,3.5,5.9,15.7,.
Cc1ccc(-c2csc3ncnc(NCCN4CCOCC4)c23)cc1,12.5,-1.0,-4.2,58.4*,31.1,-23.0,47.2*
O=C(N/N=C/c1coc2ccc(Cl)cc2c1=O)c1ccc(O)cc1,.,-0.3,-25.8,51.0*,12.2,-9.9,16.4
O=C(NNc1ccccc1Br)C(O)(c1cccc(C(F)(F)F)c1)c1cccc(C(F)(F)F)c1,15.1,2.0,23.6,56.9*,24.2,-47.1,83.1*
Nc1nc(/C=C/c2cccnc2)nc(-c2ccccc2O)n1,22.6,-0.7,22.5,91.1*,-47.9,-11.3,74.6*
Cn1cccc1/C=N/n1c(-c2ccccc2)n[nH]c1=S,-30.0,-1.0,3.6,-16.1,22.5,13.5,.
CC(NC(=O)COC(=O)CN1C(=O)C2CCCCC2C1=O)c1ccccc1 (configuration not stated),.,-0.9,-21.9,28.1,2.0,-16.9,.
Oc1c(CNc2ccccc2)cc(COCc2ccccc2)c2cccnc12,.,-1.0,6.8,-21.1,13.2,-10.2,.
CCOc1ccc(OCC)c(NC(=O)c2nnn(CC(=O)Nc3cc(C)cc(C)c3)c2N)c1,.,0.3,-30.6,50.4*,-0.6,-33.3,37.1
CCCCCSc1nncc(=O)[nH]1,26.0,0.8,-0.9,-9.4,-0.1,1.7,.
CCOc1ccccc1NC(=O)/C(C#N)=C/c1c(C)nn(-c2ccc(F)cc2)c1Cl,-7.1,1.8,-3.7,24.5,20.6,-17.8,.
C[C@@]12CCC=C[C@H]1[C@H](c1ccc(C(F)(F)F)cc1)N(Cc1ccccc1)C2=O,3.8,0.9,-20.7,57.6*,20.2,-13.7,38.8
